Shown is part of a subset that was picked to be rich in hits.
Cycloheximide cs: counter-screen hit for Shiga toxin inhibitors, cycloheximide. cell reporter, cycloheximide protein synthesis inhibition counterscreen. max response, %. 300,000 compounds, 12% hits. AID 2314; in the data active = max response mostly above about 13%, no sharp cut-off; inactive = mostly below about 14%; also: read at 38.3 µM for the half of the compounds with a filed dose; 0% is about no effect
Marburg entry inh: Marburg virus entry inhibition; Marburg virus pseudotyped entry inhibition, cell reporter; Potency, µM (titrated, usually from 37.8 µM), for the others: at the highest dose activity change, negative = inhibition, hits mostly inhibitors; 300,000 compounds, 1.8% hits; calls by dose curve; tested in HEK293 cells; also: potency is read from the fitted curve at half-maximal effect; % is scaled to controls: 0 for no effect and ±100 for the full control effect
Shiga inhibitor: blocks Shiga toxin action in Vero cells. Vero cells, Shiga toxin protein synthesis inhibition reporter. 290,000 compounds, 9.2% hits. AID 2315. inhibition, % at 38.7 µM; in the data active = inhibition mostly above about 28%, no sharp cut-off; inactive = mostly below about 43%; also: 0% is about no effect
LASV entry inh: blocks Lassa virus binding to or entry into cells; Lassa virus pseudotype entry inhibition, cell reporter; Potency, µM (series often up to 37.9 µM), inactives show at the highest dose activity change, negative = inhibition, actives largely listed as inhibitors; 300,000 compounds, 1.2% hits; calls by dose curve; tested in HEK293 cells; also: potency is read from the fitted curve at half-maximal effect; % is scaled to controls: 0 for no effect and ±100 for the full control effect; nearly all actives have a fitted effect of over 50% in size
AMA1 RON2 block: AMA1-RON2 (P. falciparum) interaction inhibition; 360,000 compounds, 0.2% hits; Potency, µM (top dose mostly 58.2 µM), inactives show top-dose activity change, negative = inhibition, hits mostly inhibitors; AlphaScreen AMA1-biotinylated RON2 peptide binding; active = well fitted inhibition curve with a large enough effect; inconclusive = small, poorly fitted or top-dose-only effect; inactive = no such curve, though single readings can be large or run the other way;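 also: potency is read from the fitted curve at half-maximal effect; 0% = vehicle wells and -100% = peptide control; nearly all actives have a fitted effect of over 45% in size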
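AMA1 (3D7) with his tag at 25 nM final met compounds first, then biotinylated RON2 peptide at 25 nM; detection used donor plus acceptor beads, 10 µg/mL apiece, read by AlphaScreen after 30 min at room temperature.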
* marks the source's active call; other numbers are inactive results; ? = inconclusive; / = no result given; [ ] = dose if it differs, or a comment.

SMILES | Cycloheximide cs | Marburg entry inh | Shiga inhibitor | LASV entry inh | AMA1 RON2 block
COc1cccc(NC(=O)c2ccc(C(=O)c3ccccc3)o2)c1 | 38* | ? | 93* | 13%[46.1 µM] | -17%
COc1cccc(C(=O)Nc2nc(-c3ccc4c(c3)OCO4)cs2)c1 | 3 | / | 16 | / | -14%
COc1ccc2nc(Nc3ccc4c(c3)OCO4)sc2c1 | 39* | -27% | 45* | -18% | -5%
COc1ccc(/C=C2\SC(=O)N(CC(=O)NC3CCS(=O)(=O)C3)C2=O)cc1 (centres undefined) | -5 | / | -6 | / | 18%
Cc1ccc(C(=O)N2CCC(C(=O)NC3CCCCCC3)CC2)cc1 | 28* | 3%[46.1 µM] | 56 | 10%[46.1 µM] | -1%
CC(OC(=O)c1ccc(Cl)c(S(N)(=O)=O)c1)C(=O)NCC1CCCCC1 (centres undefined) | / | / | / | / | 0%
CC(C)c1ccc(NC(=O)c2ccc(=O)n(Cc3ccccc3)c2)cc1 | / | / | / | -27%[46.1 µM] | /
O=[N+]([O-])c1ccc(C2=Nc3cc(Cl)ccc3OC2)cc1 | 12 | 11%[46.1 µM] | 62* | 3%[46.1 µM] | -12%
COc1cc(OC)c(N2CC(C(=O)NCCC3=CCCCC3)CC2=O)cc1Cl (centres undefined) | / | / | / | / | -1%
Cc1cccc(Cc2c(C)nc3nc(SCc4ccccc4F)nn3c2C)c1 | / | / | / | 14%[46.1 µM] | /
CCO[C@H]1OC(C(=O)NC2CC2)=C[C@@H](c2c[nH]c3ccccc23)[C@@H]1CCCO | -2 | / | -6 | / | -1%
Cc1cc(C)c(C(=O)OCc2csc(CC(=O)Nc3ccccc3C)n2)c(C)c1 | -1 | / | -8 | / | 15%
Cc1nc(-c2ccc3c(c2)OCCO3)cs1 | 44* | 19%[46.1 µM] | 169* | ? | -11%
CC(C)C(=O)Nc1ccc(-c2csc(-c3ccccc3)n2)cc1 | 61* | 22% | 81* | ? | 9%
CC1CCCN(C(=O)COC(=O)Cn2cnc3ccccc32)C1 (centres undefined) | / | 2% | / | 13% | -6%
Nc1c(C(=O)c2ccc(Br)s2)oc2ccccc12 | 23* | ? | 37 | 13% | 9%
CCN1CCN(C(=O)/C=C/c2ccc(C)o2)CC1 | 7 | -4% | -8 | 6% | -6%
O=C(CSc1nc(C(F)(F)F)cc(=O)[nH]1)Nc1ccc2c(c1)OCCO2 | / | -1% | / | 4% | 11%
Cc1ccc(S(=O)(=O)N2CCCCC2C(=O)Nc2ccc(N(C)C)cc2)cc1 (centres undefined) | / | 0%[46.1 µM] | / | 3%[46.1 µM] | -26%
CC1=C(c2ccccc2)C(O)(c2ccccc2)C(C)C1=O (centres undefined) | / | ? | / | -29%[46.1 µM] | 16%
CCCCCCCCCC(=O)N/N=C(\C)c1cccnc1 | -1 | 12%[46.1 µM] | -4 | 4% | 36%
Cc1cc(-c2nnc(CCC(=O)NCc3cc(F)cc(C(F)(F)F)c3)o2)no1 | 25* | 38% | 32 | 15% | -19%
Cc1ccc(C2(c3ccc(C)cc3)CC2C(=O)NC(C)C)cc1 (centres undefined) | -2 | 13µM* | -3 | -3%[46.1 µM] | 9%
Cc1nn(-c2ccccc2)c(N)c1N=Nc1ccccc1 | 74* | ? | 77* | ? | -8%
CCCCCCOc1ccc(N2C(=O)CC(SCCN)C2=O)cc1 (centres undefined) | 12* | 18%[46.1 µM] | 26 | 2%[46.1 µM] | -20%
SMILES | Cycloheximide cs | Marburg entry inh | Shiga inhibitor | LASV entry inh | AMA1 RON2 block
Cc1ccc(-n2nc3c(=O)n(CC(=O)NC4CCCCC4)nc(C)c3c2C)cc1 | 11 | / | -7 | / | -6%
CCCOc1ccc(CS[C@@H](CC(=O)O)C(=O)O)cc1 | / | 17% | / | / | /
NC(=O)CSc1nc(N)c2c3c(sc2n1)CCCCC3 | 21* | -2% | 39 | -6% | 0%
O=C(/C=C/c1ccco1)NC(=S)Nc1ccc(Cl)cn1 | 29 | 3% | 88* | 3% | 32%
Clc1cccc(CN2CCSCC2)c1Cl | 9 | ? | 11 | 17% | ?
CSc1ccc(CNC(=O)C2(C)CCCN(C(C)=O)C2)cc1 (centres undefined) | / | / | / | / | 5%
COC(=O)c1ccc2c(=O)[nH]c(CCl)nc2c1 | -1 | 13µM* | -1 | ? | 16%
Cc1ccc(NS(=O)(=O)c2cc(C(=O)Nc3cccnc3)ccc2C)cc1 | -3 | -23% | 13 | -17% | -3%
COc1ccc2nc(-c3cccc(N)c3)[nH]c2c1 | 18* | 10µM* | 32 | 11µM* | -8%
CCNC(=S)Nc1ccc(OCc2nc3ccccc3s2)cc1 | 33* | ? | / | ? | 11%
CN(C)C1CCN(CCCOc2ccc(-c3ccc(C#N)cc3)cc2)C1 (centres undefined) | 31* | / | 2 | / | /
COc1ccccc1OCc1ccc(C(=O)NN)o1 | 19* | / | 42* | / | 2%
Clc1cccc(Nc2nc(-c3ccncc3)cs2)c1 | 0 | ? | -5 | ? | 2%
CCCNC(=O)N(C)C[C@H]1Oc2ncc(Br)cc2C(=O)N([C@H](C)CO)C[C@H]1C | / | / | / | / | 9%
CN(CCCN1CCCCC1)C(=O)CCc1nnc(C2CCCCC2)o1 | -3 | ? | 9 | 16% | -2%
N#Cc1ccccc1CSc1nc2ccc(NC(=O)c3ccccc3C(=O)O)cc2s1 | 27* | ? | 79* | ? | -3%
CCN(CC)S(=O)(=O)c1ccc2c(c1)nc(CCC(=O)Nc1cccc(C(F)(F)F)c1)n2CC | -4 | 11µM* | -20 | ? | 0%
O=C(NC1CCC(O)CC1)c1ccc(-c2ccc([N+](=O)[O-])cc2)o1 (centres undefined) | 17* | / | 37 | / | 3%
O=C(Nc1ccc(OC(F)(F)F)cc1)C1=NCCN1 | 40* | ? | 38* | -4% | 84%
Cc1nc(-c2nc(-c3c(C(=O)NN)noc3C)cs2)cs1 | 28* | ? | 66* | 12%[46.1 µM] | 10%
c1cncc(-c2nc3c(ccc4ccccc43)[nH]2)c1 | 12* | -26% | 77* | 19% | -5%
COc1ccc(OC)c(NC(=O)CCNS(=O)(=O)c2ccc3c(c2)CC(C)N3C(C)=O)c1 (centres undefined) | / | / | / | / | 11%
CCOC(=O)CSc1nc(C)c(C(C)=O)cc1C#N | 18* | 6% | 100* | ? | 5%
O=C(Nc1cccc(-c2cnc3ccccc3n2)c1)c1ccco1 | 55* | ? | 100* | 1% | -7%

Source: PubChem BioAssay
